The text below walks through data of PubChem BioAssay (NCATS).

The target in assay [1] is Cytochrome P450 3A4 (Homo sapiens) (UniProt P08684). The experiment in a line: qHTS Assay for Inhibitors and Substrates of Cytochrome P450 3A4 (AID 884). Further: nearly all actives have a fitted effect of over 50% in size. Further: potency means the concentration at half of the fitted maximal effect. The method in brief: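 Luminescent readout of luciferin produced by CYP3A4 (20 nM) dealkylation of Luciferin-PPXE, 25 uM (its KM). NADPH-driven reaction ran 60 min at RT after 10 min compound preincubation; data scaled to 57 uM ketoconazole as 100% inhibition.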
Sequence of Cytochrome P450 3A4 (Homo sapiens) (P08684 whole entry, looked up): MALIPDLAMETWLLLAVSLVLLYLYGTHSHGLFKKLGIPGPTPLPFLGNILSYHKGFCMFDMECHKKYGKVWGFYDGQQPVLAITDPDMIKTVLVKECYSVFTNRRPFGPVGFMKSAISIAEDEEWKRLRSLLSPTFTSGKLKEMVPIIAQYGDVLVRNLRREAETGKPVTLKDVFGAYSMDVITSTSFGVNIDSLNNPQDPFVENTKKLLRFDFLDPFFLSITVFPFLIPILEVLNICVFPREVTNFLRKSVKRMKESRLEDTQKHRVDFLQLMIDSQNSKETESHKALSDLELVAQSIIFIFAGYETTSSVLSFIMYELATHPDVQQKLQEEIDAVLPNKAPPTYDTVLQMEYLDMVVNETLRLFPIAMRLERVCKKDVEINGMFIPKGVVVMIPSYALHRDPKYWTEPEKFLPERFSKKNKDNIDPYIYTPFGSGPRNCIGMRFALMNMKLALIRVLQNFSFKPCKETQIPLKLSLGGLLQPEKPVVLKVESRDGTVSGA

The target of assay [2] is Cytochrome P450 2D6 (Homo sapiens) (UniProt P10635). The experiment in a line: qHTS Assay for Inhibitors and Substrates of Cytochrome P450 2D6 (AID 891). Further: potency means the concentration at half of the fitted maximal effect; nearly all actives have a fitted effect of over 60% in size. Summed up:
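Luminescent read-out of luciferin formed by 5 nM human CYP2D6 demethylating 30 uM Luciferin-ME EGE (Km level) over 60 min at room temperature after NADPH regeneration addition. Data normalized to full inhibition by 1.43 uM quinidine.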
For orientation: In qHTS, concentration-response curves come from the screen itself.

In assay [3] the target is Cytochrome P450 2C19 (Homo sapiens) (UniProt P33261). As to the kind of experiment: qHTS Assay for Inhibitors and Substrates of Cytochrome P450 2C19 (AID 899). Further: on the % scale 0 is the no-effect control and ±100 the full control effect; nearly all actives have a fitted effect of over 60% in size. Summed up: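 Human CYP2C19 (5nM) with Luciferin-H EGE at 10uM (its KM) in 50mM KPO4 was preincubated with compound for 10 min at 37C. NADPH regeneration started a 60 min 37C reaction. Luciferin was read by luminescence, normalized to 57uM ketoconazole.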
Sequence of Cytochrome P450 2C19 (Homo sapiens) (P33261 whole entry, looked up): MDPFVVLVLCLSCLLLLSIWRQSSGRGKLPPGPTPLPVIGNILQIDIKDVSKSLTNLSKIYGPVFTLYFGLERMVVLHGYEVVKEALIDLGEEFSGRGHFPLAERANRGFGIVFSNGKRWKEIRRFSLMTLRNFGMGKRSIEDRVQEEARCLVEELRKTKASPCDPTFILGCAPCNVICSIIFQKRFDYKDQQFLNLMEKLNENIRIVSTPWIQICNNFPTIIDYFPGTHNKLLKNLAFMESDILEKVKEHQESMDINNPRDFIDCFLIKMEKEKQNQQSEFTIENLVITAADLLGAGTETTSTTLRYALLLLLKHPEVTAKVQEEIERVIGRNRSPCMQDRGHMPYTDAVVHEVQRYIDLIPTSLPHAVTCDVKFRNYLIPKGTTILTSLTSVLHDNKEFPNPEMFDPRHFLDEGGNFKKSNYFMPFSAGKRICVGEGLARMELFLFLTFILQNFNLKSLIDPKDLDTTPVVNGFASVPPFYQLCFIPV

Another assay relates to 7G8. As to the kind of experiment: qHTS profiling for inhibitors of Plasmodium falciparum proliferation (AID 504749). Further: nearly all actives have a fitted effect of over 60% in size. Further: potency means the concentration at half of the fitted maximal effect. The following applies: P. falciparum in erythrocytes, SYBR Green DNA, 72 h; series mostly up to 12.8 µM. Summed up:
(§1)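 Quantitative HTS: compounds pinned into medium, infected erythrocytes added (0.3% parasitemia, 2.5% hematocrit), 72 h culture at 37 C under 5% CO2. Saponin/Triton lysis with SYBR Green I, overnight RT, then fluorescence read.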

In the next assay the test system is AS120. The assay is described as above. The settings on record: P. falciparum in erythrocytes, SYBR Green DNA, 72 h; series mostly up to 28.7 µM. Summed up:
as §1

Another assay deals with CP191. The assay is described as above. The settings on record: P. falciparum in erythrocytes, SYBR Green DNA, 72 h; series mostly up to 28.7 µM. The method in brief:
as §1

For another assay, the system named is CP260. The assay is described as above. The settings on record: P. falciparum in erythrocytes, SYBR Green DNA, 72 h; series mostly up to 28.7 µM. Summed up: as §1
In a further assay the test system is CP265. Described as above. The settings on record: P. falciparum in erythrocytes, SYBR Green DNA, 72 h; series mostly up to 12.8 µM. The method in brief:
as §1

A further assay has as its system CP291. Described as above. The following applies: P. falciparum in erythrocytes, SYBR Green DNA, 72 h; series mostly up to 28.7 µM. Summed up:
as §1

The test system of a further assay is CP335. Described as above. The settings on record: P. falciparum in erythrocytes, SYBR Green DNA, 72 h; series mostly up to 12.8 µM. The method in brief:
as §1

The next assay concerns DIV14. The description is as above. The following applies: P. falciparum in erythrocytes, SYBR Green DNA, 72 h; series mostly up to 28.7 µM. The method in brief: as §1
A further assay relates to DIV17. Described as above. The following applies: P. falciparum in erythrocytes, SYBR Green DNA, 72 h; series mostly up to 28.7 µM. The method in brief:
as §1

In another assay the test system is ICS. The assay is described as above. The settings on record: P. falciparum in erythrocytes, SYBR Green DNA, 72 h; series mostly up to 28.7 µM. The method in brief: as §1
Another assay concerns PAD. The assay is described as above. The settings on record: P. falciparum in erythrocytes, SYBR Green DNA, 72 h; series mostly up to 28.7 µM. Summed up: as §1
The next assay has as its system SC27B. The assay is described as above. The settings on record: P. falciparum in erythrocytes, SYBR Green DNA, 72 h; series mostly up to 28.7 µM. The method in brief:
as §1

Another assay relates to TAB165. Described as above. The settings on record: P. falciparum in erythrocytes, SYBR Green DNA, 72 h; series mostly up to 28.7 µM. Summed up:
as §1

The subject of a further assay is W2. The assay is described as above. The settings on record: P. falciparum in erythrocytes, SYBR Green DNA, 72 h; series mostly up to 12.8 µM. Summed up:
as §1

The target in assay [4] is Alpha-galactosidase (Coffea arabica) (UniProt Q42656). As to the kind of experiment: Counterscreen for Glucocerebrosidase Inhibitors: qHTS Assay for Coffee Bean alpha-Galactosidase at pH 5.9 (AID 998).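 Further: plate controls were uninhibited enzyme for no effect and no-enzyme basal signal for full effect.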 The method in brief: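 In 50 mM citric acid pH 5.9 with 0.005% Tween-20, coffee bean enzyme hydrolyses 80 uM 4-MU alpha-D-galactopyranoside over 20 min at RT. Activity is normalized to controls; AC50 comes from Hill-modelled concentration-response data.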
Sequence of Alpha-galactosidase (Coffea arabica) (Q42656 whole entry, looked up): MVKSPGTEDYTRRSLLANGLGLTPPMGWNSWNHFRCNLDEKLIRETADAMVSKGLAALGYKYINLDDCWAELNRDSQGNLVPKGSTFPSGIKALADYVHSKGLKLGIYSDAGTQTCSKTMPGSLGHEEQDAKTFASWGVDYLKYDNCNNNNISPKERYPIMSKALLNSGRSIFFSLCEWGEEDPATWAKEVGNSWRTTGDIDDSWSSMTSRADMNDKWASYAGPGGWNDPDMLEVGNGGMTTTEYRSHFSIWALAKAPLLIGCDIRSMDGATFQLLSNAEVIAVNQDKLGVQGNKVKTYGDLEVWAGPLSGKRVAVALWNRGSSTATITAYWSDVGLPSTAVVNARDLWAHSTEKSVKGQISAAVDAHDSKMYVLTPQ
(In general: The purpose of a counterscreen is to sort out artefacts and off-target activity.)

A further assay concerns CP215. The experiment in a line: qHTS profiling for inhibitors of Plasmodium falciparum proliferation (AID 504749). Further: nearly all actives have a fitted effect of over 60% in size. Further: potency means the concentration at half of the fitted maximal effect. The following applies: P. falciparum in erythrocytes, SYBR Green DNA, 72 h; series mostly up to 28.7 µM. The method in brief: as §1
Assay [5] in a line: qHTS assay for environmental chemicals that activate the Aryl hydrocarbon Receptor (AhR) signaling pathway (AID 651777). Further: % of control where 0% means no effect; nearly all actives have a fitted effect of over 15% in size. The following applies: 1A2-DRE human hepatoma cells, luciferase, 24 h; activation: active compounds read high. The method in brief: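 Induction of CYP1A2 transcription through AhR is detected by luciferase in 1A2-DRE hepatoma cells. Compounds or DMSO act for 24 hr at 37 C before a 30 min One-Glo step at room temperature.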

“And” between values parts separate entries of the source, which are not always exact repeats. Equal values may be shown once. A number with no mark means an inactive call. Inconclusive results are not listed. The source made the active and inactive calls. The call rests on the fitted dose curve; in most records, active means well fitted curve in the direction sought with a large enough effect; inconclusive means small, poorly fitted or top-dose-only effect, or another doubt; inactive means no such curve, though single readings can be large; an effect the other way counts as inactive or inconclusive.

Sequence of Cytochrome P450 2D6 (Homo sapiens) (P10635 whole entry, looked up): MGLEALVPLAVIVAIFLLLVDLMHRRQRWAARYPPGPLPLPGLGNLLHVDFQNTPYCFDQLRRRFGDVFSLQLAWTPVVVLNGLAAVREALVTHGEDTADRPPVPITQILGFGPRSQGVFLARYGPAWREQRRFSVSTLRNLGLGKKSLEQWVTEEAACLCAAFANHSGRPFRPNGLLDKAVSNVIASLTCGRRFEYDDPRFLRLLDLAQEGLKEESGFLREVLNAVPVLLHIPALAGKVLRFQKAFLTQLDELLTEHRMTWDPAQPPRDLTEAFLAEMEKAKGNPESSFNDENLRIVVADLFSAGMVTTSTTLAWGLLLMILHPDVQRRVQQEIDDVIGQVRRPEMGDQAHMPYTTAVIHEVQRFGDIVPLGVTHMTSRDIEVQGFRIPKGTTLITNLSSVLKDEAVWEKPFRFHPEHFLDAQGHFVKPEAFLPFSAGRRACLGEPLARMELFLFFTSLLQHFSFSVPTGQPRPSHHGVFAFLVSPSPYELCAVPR

With `CN1Cc2c(ccc3c2OCO3)[C@@H]2[C@@H](O)Cc3cc4c(cc3[C@@H]21)OCO4`, the Potency in assay [1] is 5.01 µM (active); in assay [2], 199 nM (active) and 79.4 nM (active).

For `C=C1C/C(=C\C)C(=O)O[C@@H]2CCN3CC=C(COC(=O)[C@@]1(C)O)[C@H]23`, in assay [3], the Potency result was “inactive”.

Turning to `CN1[C@@H](C[C@@H](O)c2ccccc2)CCC[C@@H]1C[C@H](O)c1ccccc1`, the Potency in [2] was 631 nM (active).

In the case of `CC(C)CN1CC2(CCN(C(=O)c3ccncc3)CC2)C1`, the Potency in assay [2] is 3980 nM (active).

In the case of `CN[C@@H](C)[C@H]1CC[C@@H](N)[C@@H](O[C@@H]2[C@@H](O)[C@@H](O[C@H]3OC[C@@](C)(O)[C@@H](NC)[C@@H]3O)[C@H](N)C[C@@H]2N)O1` (tested in a mixture with another compound), the Potency result in the assay with 7G8, in the assay with AS120, with CP191, with CP260, in the assay with CP265 and in the assay with CP291 was “inactive” in each case. The Potency result in the assay with CP335, in the assay with DIV14, in the assay with DIV17, with ICS, with PAD and with SC27B was “inactive” in each case. Also, the Potency entry in the assay with TAB165 and in the assay with W2 was “inactive” in each case.

Consider `CN1C[C@H](CO)C=C2c3cccc4[nH]cc(c34)C[C@@H]21`, for which the Potency in [2] is 126 nM (active).

For the compound `CC[C@H]1C(=O)OC[C@H]1Cc1cncn1C`, in assay [1], the Potency was 3.16 µM (active). Also, the result in [4] was inactive.

Take `CN(C)[C@@H]1C(=O)C(C(N)=O)=C(O)[C@]2(O)C(=O)C3=C(O)c4c(O)ccc(Cl)c4[C@](C)(O)[C@H]3C[C@@H]12`: the Potency entry in the assay on AS120, in the assay with CP215, in the assay on CP265, with DIV14, with DIV17 and in the assay with PAD was “inactive” each time. In addition, the Potency result with SC27B, in the assay on TAB165 and in the assay with W2 was “inactive” each time.

Take `CC1=C2[C@@H]3OC(=O)[C@@H](C)[C@@H]3CC[C@]2(C)C=CC1=O`: the Potency result in the assay on 7G8, with CP215, in the assay with CP260, in the assay on CP291, in the assay with CP335 and with DIV14 was “inactive” in each case. Moreover, the Potency entry in the assay with DIV17, with ICS and in the assay with W2 was “inactive” each time.

As for `C[C@]12CC[C@H](O)C[C@@H]1CC[C@H]1[C@H]2CC[C@]2(C)C(=O)CC[C@@H]12`, in assay [1], the Potency result is “inactive”. Besides, in assay [4], the result was inactive.

With `CN(C)C(=O)Oc1cc(OC(=O)N(C)C)cc([C@@H](O)CNC(C)(C)C)c1`, the Potency in [2] is 7940 nM (active). Besides, the Potency entry (in assay [3]; in the assay on 7G8; with AS120; with CP191; with CP215; with CP260) was “inactive” throughout. Further, the Potency result in the assay on CP265, in the assay with CP291, in the assay with CP335, in the assay on DIV14, with DIV17 and in the assay on ICS was “inactive” throughout. For the same compound, the Potency result in the assay with PAD, in the assay on SC27B, in the assay on TAB165 and in the assay with W2 was “inactive” each time.

Consider `CCN(CC)C(=O)N[C@@H]1C[C@H]2c3cccc4[nH]cc(c34)C[C@@H]2N(C)C1`, for which the Potency in assay [2] was 15.8 nM (active).

`N#Cc1ccc(CN2CCC3(CC2)CCN(C(=O)Oc2ccccc2)CC3)cc1`: in assay [1], the Potency entry is “inactive”.

In the case of `CCN[C@]1(c2cccs2)CCCCC1=O`, the Potency result in the assay on 7G8, in the assay on AS120, with CP191, with CP215, in the assay on CP260 and with CP265 was “inactive” in each case. In addition, the Potency entry in the assay with CP291, in the assay with CP335, in the assay on DIV14, in the assay on DIV17, in the assay on ICS and in the assay with PAD was “inactive” in each case. Besides, the Potency result in the assay with SC27B and in the assay on TAB165 was “inactive” in each case.

As for `CNC(=O)N(C)c1nnc(C(C)(C)C)s1`, the activation in assay [5] is 3.03%.

With `CC(C)N(CC[C@@](C(N)=O)(c1ccccc1)c1ccccn1)C(C)C`, the compound was classed as inactive in assay [4]. Further, the Potency result in the assay on 7G8, in the assay on AS120, with CP191, with CP215, in the assay on CP260 and in the assay on CP265 was “inactive” in each case. In addition, the Potency entry in the assay on CP291, with CP335, with DIV14, in the assay on DIV17, with ICS and in the assay with PAD was “inactive” in each case. Moreover, the Potency result with SC27B and in the assay with TAB165 was “inactive” throughout.

For the compound `c1ccc2c(c1)[nH]c1cnccc12`, the Potency entry in assay [1] is “inactive”.

Turning to `Clc1ccc([C@@H](OCCN2CCCCC2)c2ccccc2)cc1`, the Potency in assay [2] is 15.8 nM (active); in the assay on 7G8 it was 3.55 µM (active); with CP260, 3.16 µM (active); with DIV17, 4.55 µM (active); in the assay with ICS, 1.58 µM (active); in the assay with W2 it was 1.81 µM (active). The Potency result in the assay with CP291 was “inactive”.

`CC[C@H]1CN2CC[C@@H]1C[C@H]2[C@@H](O)c1ccnc2ccc(OC)cc12`: the Potency in assay [2] was 3160 nM (active).

With `NC[C@H](O)c1ccc(O)cc1`, the result in assay [4] was inactive.
